# Test results taken from the supplement of paper PMC11732987, “Enantioselective OTUD7B fragment discovery through chemoproteomics screening and high-throughput optimisation” (Communications Chemistry, 2025).
# Unmarked numbers belong to inactive results.
# What was measured:
# Test in all cases: log2 ratio of Biotin-Ahx-Ub-VS probe labelling (fragment/DMSO); higher = less target engagement (more negative = stronger competition), active = hit call of the paper (q ≤ 0.05, log2 ratio ≤ -1)
# Conditions in all cases: compound concentration: 200 uM; treatment time: 3 h
# UniProt O00507 = biological target: UniProt O00507
# Chain of UniProt O00507 (O00507 whole entry, the tested form may be a part): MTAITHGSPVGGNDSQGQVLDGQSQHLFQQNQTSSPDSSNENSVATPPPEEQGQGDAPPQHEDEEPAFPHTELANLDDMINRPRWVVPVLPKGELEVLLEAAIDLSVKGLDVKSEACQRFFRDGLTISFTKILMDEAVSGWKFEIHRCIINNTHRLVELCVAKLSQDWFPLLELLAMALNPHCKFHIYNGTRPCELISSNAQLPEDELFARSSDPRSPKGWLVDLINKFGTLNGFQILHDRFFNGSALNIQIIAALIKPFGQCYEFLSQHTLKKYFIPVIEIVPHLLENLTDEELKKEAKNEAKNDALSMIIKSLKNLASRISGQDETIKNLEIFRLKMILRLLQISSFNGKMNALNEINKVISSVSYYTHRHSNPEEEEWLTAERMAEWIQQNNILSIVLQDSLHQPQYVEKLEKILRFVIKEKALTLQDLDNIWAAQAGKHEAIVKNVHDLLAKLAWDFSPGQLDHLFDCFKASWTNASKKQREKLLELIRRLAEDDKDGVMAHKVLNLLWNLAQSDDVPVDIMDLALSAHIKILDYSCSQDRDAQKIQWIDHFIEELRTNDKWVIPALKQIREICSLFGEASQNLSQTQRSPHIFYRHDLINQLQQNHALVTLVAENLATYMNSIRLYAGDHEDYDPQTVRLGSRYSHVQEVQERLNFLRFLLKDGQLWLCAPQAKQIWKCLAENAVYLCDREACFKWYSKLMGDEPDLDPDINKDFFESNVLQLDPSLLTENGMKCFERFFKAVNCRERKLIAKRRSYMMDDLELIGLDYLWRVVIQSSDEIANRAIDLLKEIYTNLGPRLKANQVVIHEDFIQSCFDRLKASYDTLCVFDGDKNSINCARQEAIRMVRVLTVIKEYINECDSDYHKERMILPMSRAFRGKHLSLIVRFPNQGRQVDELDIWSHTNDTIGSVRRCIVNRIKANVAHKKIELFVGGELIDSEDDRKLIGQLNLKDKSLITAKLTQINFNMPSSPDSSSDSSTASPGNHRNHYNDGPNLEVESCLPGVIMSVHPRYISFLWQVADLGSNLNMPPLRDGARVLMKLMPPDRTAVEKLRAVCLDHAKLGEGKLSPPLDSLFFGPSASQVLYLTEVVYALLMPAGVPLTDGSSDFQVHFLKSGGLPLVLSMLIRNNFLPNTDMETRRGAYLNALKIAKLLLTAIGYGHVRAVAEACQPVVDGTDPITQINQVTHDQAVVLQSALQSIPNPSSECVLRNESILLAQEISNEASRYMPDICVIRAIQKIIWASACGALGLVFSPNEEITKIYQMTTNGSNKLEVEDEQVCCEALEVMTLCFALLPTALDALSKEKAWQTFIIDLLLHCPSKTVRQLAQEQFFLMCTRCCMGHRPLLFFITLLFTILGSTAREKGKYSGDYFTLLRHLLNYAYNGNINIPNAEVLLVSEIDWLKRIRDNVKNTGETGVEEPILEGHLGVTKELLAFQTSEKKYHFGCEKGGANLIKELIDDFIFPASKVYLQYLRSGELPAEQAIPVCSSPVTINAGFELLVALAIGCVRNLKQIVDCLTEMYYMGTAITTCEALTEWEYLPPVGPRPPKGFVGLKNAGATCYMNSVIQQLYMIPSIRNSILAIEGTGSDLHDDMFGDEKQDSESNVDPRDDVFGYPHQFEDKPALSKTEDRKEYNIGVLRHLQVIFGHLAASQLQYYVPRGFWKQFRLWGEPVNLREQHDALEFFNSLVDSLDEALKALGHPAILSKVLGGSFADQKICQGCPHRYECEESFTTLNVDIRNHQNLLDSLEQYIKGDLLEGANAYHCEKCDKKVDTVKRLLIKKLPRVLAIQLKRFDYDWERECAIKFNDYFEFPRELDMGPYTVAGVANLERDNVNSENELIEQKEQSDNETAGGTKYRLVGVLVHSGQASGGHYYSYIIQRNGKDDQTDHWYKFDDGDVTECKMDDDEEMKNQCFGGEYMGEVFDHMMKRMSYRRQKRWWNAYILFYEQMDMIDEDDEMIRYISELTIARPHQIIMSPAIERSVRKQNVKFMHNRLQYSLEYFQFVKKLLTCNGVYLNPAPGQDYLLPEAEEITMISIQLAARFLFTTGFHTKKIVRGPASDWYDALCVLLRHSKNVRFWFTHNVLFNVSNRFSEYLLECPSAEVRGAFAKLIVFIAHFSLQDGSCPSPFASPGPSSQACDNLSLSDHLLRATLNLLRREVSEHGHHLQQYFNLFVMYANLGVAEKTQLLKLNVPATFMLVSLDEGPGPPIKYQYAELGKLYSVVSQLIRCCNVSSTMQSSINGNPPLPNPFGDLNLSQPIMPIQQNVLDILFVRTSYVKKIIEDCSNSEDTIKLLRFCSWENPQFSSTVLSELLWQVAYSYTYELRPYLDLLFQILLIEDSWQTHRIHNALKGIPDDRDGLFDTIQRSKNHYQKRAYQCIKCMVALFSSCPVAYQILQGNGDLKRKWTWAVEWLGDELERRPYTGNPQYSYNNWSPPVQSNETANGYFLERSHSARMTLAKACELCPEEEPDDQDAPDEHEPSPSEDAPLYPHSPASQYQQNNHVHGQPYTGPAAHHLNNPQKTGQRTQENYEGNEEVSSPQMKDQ
# In short: (§1)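 Values give the average log2 ratio of fragment to vehicle, assessed by unpaired t-test on global-median-normalised Spectronaut label-free quantities. Proteins needed ≥2 unique peptides. HEK293T lysate (495 µg per sample) was treated in triplicate with fragment at 200 µM or vehicle for 3 h and then with Biotin-Ahx-Ub-VS at 0.5 µM final for 1 h. Labelled DUBs were NeutrAvidin-enriched, digested and run by diaPASEF LC-MS/MS.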
# UniProt P51784 = biological target: UniProt P51784
# Chain of UniProt P51784 (P51784 whole entry): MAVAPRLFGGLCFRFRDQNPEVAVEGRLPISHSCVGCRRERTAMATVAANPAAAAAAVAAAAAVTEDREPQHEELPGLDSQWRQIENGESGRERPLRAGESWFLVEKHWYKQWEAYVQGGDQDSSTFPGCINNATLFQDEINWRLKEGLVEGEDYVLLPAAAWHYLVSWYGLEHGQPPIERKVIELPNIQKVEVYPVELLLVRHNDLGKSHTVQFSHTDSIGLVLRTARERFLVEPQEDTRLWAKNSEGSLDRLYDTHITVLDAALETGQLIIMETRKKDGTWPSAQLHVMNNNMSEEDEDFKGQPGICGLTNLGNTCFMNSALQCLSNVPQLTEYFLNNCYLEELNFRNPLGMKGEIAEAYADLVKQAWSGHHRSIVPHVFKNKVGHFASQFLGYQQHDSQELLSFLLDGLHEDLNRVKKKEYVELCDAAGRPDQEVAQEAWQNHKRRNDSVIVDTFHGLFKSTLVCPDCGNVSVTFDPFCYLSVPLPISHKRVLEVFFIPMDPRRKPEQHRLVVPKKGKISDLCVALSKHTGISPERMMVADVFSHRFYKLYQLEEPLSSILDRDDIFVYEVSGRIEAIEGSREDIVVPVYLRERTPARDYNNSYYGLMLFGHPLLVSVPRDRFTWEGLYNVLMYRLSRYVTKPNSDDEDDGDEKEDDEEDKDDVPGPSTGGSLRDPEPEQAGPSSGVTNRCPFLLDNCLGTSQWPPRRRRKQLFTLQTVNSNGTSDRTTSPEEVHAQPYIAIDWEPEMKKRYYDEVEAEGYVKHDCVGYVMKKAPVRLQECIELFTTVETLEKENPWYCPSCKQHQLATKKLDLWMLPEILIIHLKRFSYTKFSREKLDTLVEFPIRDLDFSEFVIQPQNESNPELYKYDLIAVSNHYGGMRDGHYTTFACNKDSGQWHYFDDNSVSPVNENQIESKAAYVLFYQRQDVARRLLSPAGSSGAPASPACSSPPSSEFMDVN
# In short: as §1
# UniProt Q5T2D3 = biological target: T1, UniProt Q5T2D3
# T1 sequence (whole entry): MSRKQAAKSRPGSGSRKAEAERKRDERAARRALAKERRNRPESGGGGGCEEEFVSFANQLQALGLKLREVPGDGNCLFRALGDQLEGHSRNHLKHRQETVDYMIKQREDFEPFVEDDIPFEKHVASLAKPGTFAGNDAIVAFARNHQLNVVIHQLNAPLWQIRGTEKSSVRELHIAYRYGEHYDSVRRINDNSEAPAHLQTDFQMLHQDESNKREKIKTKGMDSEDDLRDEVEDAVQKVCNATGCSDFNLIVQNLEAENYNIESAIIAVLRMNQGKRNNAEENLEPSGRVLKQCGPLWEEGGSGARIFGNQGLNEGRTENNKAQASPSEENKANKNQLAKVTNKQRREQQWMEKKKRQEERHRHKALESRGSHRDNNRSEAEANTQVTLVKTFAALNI
# In short: as §1
# UniProt Q8TE49 = biological target: T2, UniProt Q8TE49
# T2 sequence (whole entry): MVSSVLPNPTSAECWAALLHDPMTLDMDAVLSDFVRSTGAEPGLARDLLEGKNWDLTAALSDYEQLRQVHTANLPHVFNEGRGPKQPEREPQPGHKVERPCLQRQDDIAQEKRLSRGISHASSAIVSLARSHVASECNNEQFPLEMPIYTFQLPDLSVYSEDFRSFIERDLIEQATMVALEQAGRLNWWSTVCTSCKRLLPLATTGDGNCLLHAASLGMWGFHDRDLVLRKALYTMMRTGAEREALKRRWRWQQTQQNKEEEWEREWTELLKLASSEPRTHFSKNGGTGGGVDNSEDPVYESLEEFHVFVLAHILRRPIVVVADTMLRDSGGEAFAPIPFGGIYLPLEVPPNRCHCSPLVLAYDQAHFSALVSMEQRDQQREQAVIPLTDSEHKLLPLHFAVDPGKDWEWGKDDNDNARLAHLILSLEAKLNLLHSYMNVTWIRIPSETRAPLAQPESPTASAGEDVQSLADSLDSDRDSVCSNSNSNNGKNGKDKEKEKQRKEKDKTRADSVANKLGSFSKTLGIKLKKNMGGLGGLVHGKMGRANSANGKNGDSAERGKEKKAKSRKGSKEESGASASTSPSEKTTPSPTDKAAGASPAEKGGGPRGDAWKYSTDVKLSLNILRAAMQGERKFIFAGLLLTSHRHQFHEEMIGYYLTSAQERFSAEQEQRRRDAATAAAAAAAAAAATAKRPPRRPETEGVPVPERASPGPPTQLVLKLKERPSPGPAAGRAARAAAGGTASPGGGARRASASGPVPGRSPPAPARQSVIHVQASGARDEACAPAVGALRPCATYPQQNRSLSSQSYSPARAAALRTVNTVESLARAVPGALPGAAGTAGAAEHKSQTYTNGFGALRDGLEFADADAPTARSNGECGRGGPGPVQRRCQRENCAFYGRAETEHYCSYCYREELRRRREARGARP
# In short: as §1
# UniProt Q9P2H5 = biological target: T3, UniProt Q9P2H5
# T3 sequence (whole entry): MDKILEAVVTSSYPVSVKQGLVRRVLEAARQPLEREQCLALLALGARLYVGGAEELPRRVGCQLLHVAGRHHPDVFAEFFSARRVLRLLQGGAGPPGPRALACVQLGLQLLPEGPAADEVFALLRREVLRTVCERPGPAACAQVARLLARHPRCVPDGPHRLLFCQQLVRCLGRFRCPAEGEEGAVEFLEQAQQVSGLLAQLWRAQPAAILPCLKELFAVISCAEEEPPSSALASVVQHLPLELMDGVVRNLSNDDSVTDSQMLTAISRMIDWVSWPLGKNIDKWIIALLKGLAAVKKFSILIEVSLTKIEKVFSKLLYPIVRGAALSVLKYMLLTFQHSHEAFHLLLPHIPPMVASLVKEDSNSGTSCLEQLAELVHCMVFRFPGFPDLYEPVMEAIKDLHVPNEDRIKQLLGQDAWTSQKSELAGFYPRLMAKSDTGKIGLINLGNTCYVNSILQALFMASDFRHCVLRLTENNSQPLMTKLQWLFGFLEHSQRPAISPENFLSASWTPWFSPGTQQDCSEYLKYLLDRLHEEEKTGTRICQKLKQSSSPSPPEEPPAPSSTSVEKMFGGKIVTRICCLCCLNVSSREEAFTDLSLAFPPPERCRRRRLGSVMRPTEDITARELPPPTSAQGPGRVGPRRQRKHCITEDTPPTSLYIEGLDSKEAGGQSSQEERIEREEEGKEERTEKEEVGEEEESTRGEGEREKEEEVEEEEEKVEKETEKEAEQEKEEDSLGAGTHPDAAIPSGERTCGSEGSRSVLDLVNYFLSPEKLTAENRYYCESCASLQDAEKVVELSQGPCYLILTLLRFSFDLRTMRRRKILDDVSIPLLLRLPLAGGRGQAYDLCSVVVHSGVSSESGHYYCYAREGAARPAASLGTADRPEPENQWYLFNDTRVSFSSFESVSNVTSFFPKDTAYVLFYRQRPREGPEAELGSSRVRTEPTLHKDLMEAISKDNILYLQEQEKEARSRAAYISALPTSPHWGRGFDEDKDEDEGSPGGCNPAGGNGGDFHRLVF
# In short: as §1
# UniProt Q9UGI0 = biological target: T4, UniProt Q9UGI0
# T4 sequence (whole entry): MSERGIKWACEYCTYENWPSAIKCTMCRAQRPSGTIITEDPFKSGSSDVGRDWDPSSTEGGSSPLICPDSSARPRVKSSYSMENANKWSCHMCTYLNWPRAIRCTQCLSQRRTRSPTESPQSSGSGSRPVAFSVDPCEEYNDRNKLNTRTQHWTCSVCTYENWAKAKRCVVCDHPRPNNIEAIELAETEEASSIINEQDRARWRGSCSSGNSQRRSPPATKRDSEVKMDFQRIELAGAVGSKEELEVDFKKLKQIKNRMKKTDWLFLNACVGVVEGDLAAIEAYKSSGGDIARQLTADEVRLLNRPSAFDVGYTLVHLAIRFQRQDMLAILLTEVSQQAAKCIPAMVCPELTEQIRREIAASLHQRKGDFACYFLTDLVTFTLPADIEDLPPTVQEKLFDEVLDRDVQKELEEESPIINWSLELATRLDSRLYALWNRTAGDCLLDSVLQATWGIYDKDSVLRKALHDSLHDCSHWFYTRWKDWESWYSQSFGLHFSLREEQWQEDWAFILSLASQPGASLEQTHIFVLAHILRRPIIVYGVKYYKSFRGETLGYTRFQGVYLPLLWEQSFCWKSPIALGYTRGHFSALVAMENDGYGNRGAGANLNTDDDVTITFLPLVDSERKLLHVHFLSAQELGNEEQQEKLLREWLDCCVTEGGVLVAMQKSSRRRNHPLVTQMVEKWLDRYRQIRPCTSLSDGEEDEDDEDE
# In short: as §1
# YOD1 = biological target: T5, YOD1 (UniProt Q5VVQ6)
# T5 sequence (whole entry): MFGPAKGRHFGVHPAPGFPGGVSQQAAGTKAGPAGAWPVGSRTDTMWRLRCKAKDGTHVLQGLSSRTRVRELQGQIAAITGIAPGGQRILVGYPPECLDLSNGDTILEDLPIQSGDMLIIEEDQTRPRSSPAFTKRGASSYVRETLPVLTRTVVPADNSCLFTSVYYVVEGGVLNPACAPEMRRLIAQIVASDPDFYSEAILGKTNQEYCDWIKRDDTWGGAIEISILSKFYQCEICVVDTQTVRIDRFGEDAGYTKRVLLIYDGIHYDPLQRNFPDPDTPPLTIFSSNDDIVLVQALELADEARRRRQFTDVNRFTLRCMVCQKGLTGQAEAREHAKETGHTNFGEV
# In short: as §1
Structure (SMILES),log2 ratio of Biotin-Ahx-Ub-VS probe labelling (UniProt O00507),log2 ratio of Biotin-Ahx-Ub-VS probe labelling (UniProt P51784),log2 ratio of Biotin-Ahx-Ub-VS probe labelling (UniProt Q5T2D3),log2 ratio of Biotin-Ahx-Ub-VS probe labelling (UniProt Q8TE49),log2 ratio of Biotin-Ahx-Ub-VS probe labelling (UniProt Q9P2H5),log2 ratio of Biotin-Ahx-Ub-VS probe labelling (UniProt Q9UGI0),log2 ratio of Biotin-Ahx-Ub-VS probe labelling (YOD1)
Cc1noc(N2CCN(C(=O)CCl)CC2)n1.Cl,0.416,0.139,-0.466,-0.674,-0.642,-0.369,0.313
O=C(CCl)Nc1cccc(NC(=O)c2ccccc2)c1,0.236,0.295,0.263,-0.0536,-0.23,0.0168,0.288
O=C(CCl)N1CCc2[nH]c3ccccc3c2C1,-1.27 (active),-0.429,-0.115,-0.338,-0.439,-1.68 (active),-0.2
CN(CCc1ncc(Br)cn1)C(=O)CCl.Cl,-0.225,-0.0725,-0.508,-1.75 (active),-0.437,-0.752,0.0394
Cc1cc(CC(C)NC(=O)CCl)n[nH]1 (stereo not given),-0.165,-0.131,-0.595,0.0154,-0.232,-0.68,0.241
